Data on 8 sequences can be found in article PMC7862700, “An all-to-all approach to the identification of sequence-specific readers for epigenetic DNA modifications on cytosine”.

Holding throughout (test): DAPPL (digital affinity profiling via proximity ligation, sequencing); 10 mM Tris-HCl pH 7.5, 50 mM NaCl, 1 mM DTT, 4% glycerol, room temperature, 30 min; GST-TFs on glutathione beads, 16-mer random dsDNA library, 0.1% formaldehyde crosslink after washing; high values mean tight binding
What all share (details): protein: recombinant; tags: N-terminal GST; dsDNA, one strand shown

Assay [1] deals with T1, FLI1 (Homo sapiens, UniProt Q01543 1-452).
T1 sequence: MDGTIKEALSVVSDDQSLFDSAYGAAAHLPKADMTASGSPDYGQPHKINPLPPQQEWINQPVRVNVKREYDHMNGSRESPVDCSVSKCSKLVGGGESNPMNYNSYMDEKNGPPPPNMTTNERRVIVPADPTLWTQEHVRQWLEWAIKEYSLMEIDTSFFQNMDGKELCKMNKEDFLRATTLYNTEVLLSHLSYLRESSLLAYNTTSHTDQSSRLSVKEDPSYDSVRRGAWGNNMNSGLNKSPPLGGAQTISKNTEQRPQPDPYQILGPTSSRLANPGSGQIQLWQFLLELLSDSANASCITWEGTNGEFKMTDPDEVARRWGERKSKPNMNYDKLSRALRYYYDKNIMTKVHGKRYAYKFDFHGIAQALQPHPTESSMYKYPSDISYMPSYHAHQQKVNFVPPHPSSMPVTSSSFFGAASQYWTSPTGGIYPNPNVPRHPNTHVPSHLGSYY
A digest of the protocol:
(§1)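 Binding signal is given per hexamer as its read frequency for a factor divided by its frequency in the tag-only sample. GST-fused human transcription factors were expressed in yeast, captured on glutathione beads, barcoded with DNA and pooled with that sample, then incubated with 200 nmole of a 16-mer random double-stranded DNA library in Tris/NaCl/DTT/glycerol buffer for 30 min at room temperature. The pools were then washed, crosslinked, proximity-ligated, amplified by PCR and sequenced on an Illumina NextSeq500.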

In assay [2] the target is T2, ELK1 (Homo sapiens, UniProt P19419 1-428).
T2 sequence: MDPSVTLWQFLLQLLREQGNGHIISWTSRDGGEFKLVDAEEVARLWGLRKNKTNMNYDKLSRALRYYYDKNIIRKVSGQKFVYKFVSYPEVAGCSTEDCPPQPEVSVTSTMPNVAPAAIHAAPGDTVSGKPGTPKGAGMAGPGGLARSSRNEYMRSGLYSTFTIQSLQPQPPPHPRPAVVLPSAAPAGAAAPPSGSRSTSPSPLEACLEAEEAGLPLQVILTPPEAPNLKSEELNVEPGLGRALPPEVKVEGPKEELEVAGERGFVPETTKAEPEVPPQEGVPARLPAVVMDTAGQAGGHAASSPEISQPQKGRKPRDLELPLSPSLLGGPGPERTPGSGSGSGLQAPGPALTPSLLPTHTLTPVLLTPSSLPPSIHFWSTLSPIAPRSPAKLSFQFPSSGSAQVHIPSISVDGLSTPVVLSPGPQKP
A digest of the protocol:
as §1

The target in assay [3] is T3, GABPA (Homo sapiens, UniProt Q06546 1-454).
T3 sequence: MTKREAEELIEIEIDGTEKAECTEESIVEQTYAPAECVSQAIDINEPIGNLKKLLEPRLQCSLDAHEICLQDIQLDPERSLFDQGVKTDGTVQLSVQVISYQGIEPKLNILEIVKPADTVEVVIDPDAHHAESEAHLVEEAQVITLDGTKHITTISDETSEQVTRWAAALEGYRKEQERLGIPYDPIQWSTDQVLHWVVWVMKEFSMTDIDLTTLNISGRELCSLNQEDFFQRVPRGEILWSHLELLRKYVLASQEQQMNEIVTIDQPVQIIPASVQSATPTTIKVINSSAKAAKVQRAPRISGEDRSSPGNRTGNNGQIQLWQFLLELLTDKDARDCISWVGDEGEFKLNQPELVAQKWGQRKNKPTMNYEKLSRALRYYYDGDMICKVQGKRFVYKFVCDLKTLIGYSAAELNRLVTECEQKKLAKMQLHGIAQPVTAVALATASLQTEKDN
A digest of the protocol:
as §1

Assay [4] deals with T4, ERG (Homo sapiens, UniProt P11308 1-479).
T4 sequence: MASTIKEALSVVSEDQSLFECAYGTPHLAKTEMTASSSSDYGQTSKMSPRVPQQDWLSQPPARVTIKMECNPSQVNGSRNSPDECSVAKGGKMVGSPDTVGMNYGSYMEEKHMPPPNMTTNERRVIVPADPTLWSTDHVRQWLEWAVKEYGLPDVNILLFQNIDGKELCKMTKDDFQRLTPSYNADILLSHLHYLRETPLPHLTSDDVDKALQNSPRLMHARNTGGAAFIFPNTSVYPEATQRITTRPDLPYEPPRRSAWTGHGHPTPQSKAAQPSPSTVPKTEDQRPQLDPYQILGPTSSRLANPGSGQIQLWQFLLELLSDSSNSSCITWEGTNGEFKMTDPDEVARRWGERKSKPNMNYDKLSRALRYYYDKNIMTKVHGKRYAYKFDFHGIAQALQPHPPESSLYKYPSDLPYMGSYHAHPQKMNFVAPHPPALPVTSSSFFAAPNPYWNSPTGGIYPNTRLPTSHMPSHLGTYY
In short, it runs like this:
as §1

Assay [5] has as its target ELF1 (Homo sapiens, UniProt P32519 1-619). A digest of the protocol: as §1
For assay [6], the target named is T5, EHF (Homo sapiens, UniProt Q9NZC4 1-300).
T5 sequence: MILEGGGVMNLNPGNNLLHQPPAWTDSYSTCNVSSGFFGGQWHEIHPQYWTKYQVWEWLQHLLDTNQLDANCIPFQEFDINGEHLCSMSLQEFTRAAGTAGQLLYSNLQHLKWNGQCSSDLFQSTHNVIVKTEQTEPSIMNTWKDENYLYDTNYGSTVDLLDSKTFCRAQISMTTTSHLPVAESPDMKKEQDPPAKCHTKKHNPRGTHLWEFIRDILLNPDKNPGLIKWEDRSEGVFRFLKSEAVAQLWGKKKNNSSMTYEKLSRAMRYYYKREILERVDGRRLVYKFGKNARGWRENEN
In short, it runs like this:
as §1

For assay [7], the target named is SPI1 (Homo sapiens, UniProt P17947 1-270). A digest of the protocol:
as §1

The target in assay [8] is SPIB (Homo sapiens, UniProt Q01892 1-262). A digest of the protocol:
as §1

Assay [9] addresses T6, ELK3 (Homo sapiens, UniProt P41970 1-407).
T6 sequence: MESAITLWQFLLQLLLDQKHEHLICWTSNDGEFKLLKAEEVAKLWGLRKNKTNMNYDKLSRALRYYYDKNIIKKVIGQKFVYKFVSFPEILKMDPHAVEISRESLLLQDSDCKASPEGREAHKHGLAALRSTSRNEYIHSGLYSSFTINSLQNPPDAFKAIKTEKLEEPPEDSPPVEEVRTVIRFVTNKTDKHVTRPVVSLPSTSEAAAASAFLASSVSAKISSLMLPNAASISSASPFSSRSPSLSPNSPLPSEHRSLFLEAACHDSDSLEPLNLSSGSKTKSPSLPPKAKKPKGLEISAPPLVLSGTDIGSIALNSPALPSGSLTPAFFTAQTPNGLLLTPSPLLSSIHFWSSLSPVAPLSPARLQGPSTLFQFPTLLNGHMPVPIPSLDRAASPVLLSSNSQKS
A digest of the protocol:
as §1

Sequence of SPIB (Q01892 whole entry): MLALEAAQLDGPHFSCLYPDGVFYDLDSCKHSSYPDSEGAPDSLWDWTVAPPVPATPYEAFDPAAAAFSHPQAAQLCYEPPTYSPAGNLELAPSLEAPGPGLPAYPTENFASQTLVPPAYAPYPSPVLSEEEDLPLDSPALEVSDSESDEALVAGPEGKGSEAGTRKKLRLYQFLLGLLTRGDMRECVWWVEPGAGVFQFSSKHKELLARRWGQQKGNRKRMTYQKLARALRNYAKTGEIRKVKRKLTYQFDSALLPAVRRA
Sequence of ELF1 (P32519 whole entry): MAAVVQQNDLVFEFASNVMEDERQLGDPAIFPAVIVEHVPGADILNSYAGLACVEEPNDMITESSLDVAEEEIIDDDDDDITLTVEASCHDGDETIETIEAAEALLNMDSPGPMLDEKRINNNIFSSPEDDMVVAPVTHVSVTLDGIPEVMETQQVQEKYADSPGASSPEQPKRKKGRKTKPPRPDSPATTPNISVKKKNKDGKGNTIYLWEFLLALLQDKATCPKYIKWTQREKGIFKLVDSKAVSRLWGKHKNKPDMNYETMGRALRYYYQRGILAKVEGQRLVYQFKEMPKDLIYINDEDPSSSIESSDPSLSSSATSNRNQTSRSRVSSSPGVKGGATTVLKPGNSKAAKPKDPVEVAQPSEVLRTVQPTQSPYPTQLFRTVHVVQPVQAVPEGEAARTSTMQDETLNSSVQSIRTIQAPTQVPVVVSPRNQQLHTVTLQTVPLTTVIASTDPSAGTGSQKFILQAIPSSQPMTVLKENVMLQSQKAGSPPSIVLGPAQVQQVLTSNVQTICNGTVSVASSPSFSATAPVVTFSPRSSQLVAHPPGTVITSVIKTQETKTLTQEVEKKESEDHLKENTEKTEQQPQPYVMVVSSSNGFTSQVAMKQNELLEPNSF

Consider TTTAAA, for which the binding signal was 1.27 fold enrichment (6-mer frequency, TF over GST control) in [1]; 1.26 fold enrichment (6-mer frequency, TF over GST control) in assay [2]; 1.19 fold enrichment (6-mer frequency, TF over GST control) in [3]; 1.2 fold enrichment (6-mer frequency, TF over GST control) in assay [4]; 1.29 fold enrichment (6-mer frequency, TF over GST control) in assay [5]; 1.21 fold enrichment (6-mer frequency, TF over GST control) in assay [6]. In addition, the binding signal in [7] was 1.31 fold enrichment (6-mer frequency, TF over GST control); in assay [8], 1.17 fold enrichment (6-mer frequency, TF over GST control); in [9] it was 1.32 fold enrichment (6-mer frequency, TF over GST control).
For TAACCT, the binding signal in assay [1] is 1.2 fold enrichment (6-mer frequency, TF over GST control); in assay [2], 1.32 fold enrichment (6-mer frequency, TF over GST control); in assay [3], 1.35 fold enrichment (6-mer frequency, TF over GST control); in assay [4], 1.12 fold enrichment (6-mer frequency, TF over GST control); in assay [5] it was 1.35 fold enrichment (6-mer frequency, TF over GST control); in assay [6] it was 1.29 fold enrichment (6-mer frequency, TF over GST control). Moreover, the binding signal was 1.29 fold enrichment (6-mer frequency, TF over GST control) in assay [7]; 1.31 fold enrichment (6-mer frequency, TF over GST control) in assay [8]; 1.43 fold enrichment (6-mer frequency, TF over GST control) in [9].
Take ACTCTC: the binding signal in assay [1] was 1.5 fold enrichment (6-mer frequency, TF over GST control); in assay [2], 1.59 fold enrichment (6-mer frequency, TF over GST control); in assay [3], 1.41 fold enrichment (6-mer frequency, TF over GST control); in [4] it was 1.47 fold enrichment (6-mer frequency, TF over GST control); in [5] it was 1.55 fold enrichment (6-mer frequency, TF over GST control); in assay [6] it was 1.47 fold enrichment (6-mer frequency, TF over GST control). Besides, the binding signal was 1.49 fold enrichment (6-mer frequency, TF over GST control) in assay [7]; 1.47 fold enrichment (6-mer frequency, TF over GST control) in [8]; 1.44 fold enrichment (6-mer frequency, TF over GST control) in [9].
Consider TATCGA, for which the binding signal in assay [1] is 1.36 fold enrichment (6-mer frequency, TF over GST control); in assay [2], 1.28 fold enrichment (6-mer frequency, TF over GST control); in assay [3] it was 1.32 fold enrichment (6-mer frequency, TF over GST control); in assay [4], 1.36 fold enrichment (6-mer frequency, TF over GST control); in assay [5] it was 1.36 fold enrichment (6-mer frequency, TF over GST control); in [6], 1.35 fold enrichment (6-mer frequency, TF over GST control). Moreover, the binding signal in assay [7] was 1.34 fold enrichment (6-mer frequency, TF over GST control); in assay [8], 1.25 fold enrichment (6-mer frequency, TF over GST control); in assay [9], 1.34 fold enrichment (6-mer frequency, TF over GST control).
Regarding CTACCA, the binding signal in [1] is 1.27 fold enrichment (6-mer frequency, TF over GST control); in [2], 1.27 fold enrichment (6-mer frequency, TF over GST control); in assay [3], 1.42 fold enrichment (6-mer frequency, TF over GST control); in assay [4], 1.29 fold enrichment (6-mer frequency, TF over GST control); in assay [5], 1.39 fold enrichment (6-mer frequency, TF over GST control); in assay [6], 1.22 fold enrichment (6-mer frequency, TF over GST control). The binding signal in [7] is 1.26 fold enrichment (6-mer frequency, TF over GST control); in assay [8], 1.23 fold enrichment (6-mer frequency, TF over GST control); in assay [9], 1.16 fold enrichment (6-mer frequency, TF over GST control).
In the case of CTTCGG, the binding signal in assay [1] is 1.48 fold enrichment (6-mer frequency, TF over GST control); in assay [2], 1.46 fold enrichment (6-mer frequency, TF over GST control); in assay [3], 1.58 fold enrichment (6-mer frequency, TF over GST control); in assay [4], 1.35 fold enrichment (6-mer frequency, TF over GST control); in assay [5] it was 1.39 fold enrichment (6-mer frequency, TF over GST control); in assay [6], 1.24 fold enrichment (6-mer frequency, TF over GST control). The binding signal is 1.37 fold enrichment (6-mer frequency, TF over GST control) in assay [7]; 1.46 fold enrichment (6-mer frequency, TF over GST control) in [8]; 1.38 fold enrichment (6-mer frequency, TF over GST control) in assay [9].
Regarding CCCGCA, the binding signal is 1.23 fold enrichment (6-mer frequency, TF over GST control) in [1]; 1.2 fold enrichment (6-mer frequency, TF over GST control) in [2]; 1.25 fold enrichment (6-mer frequency, TF over GST control) in assay [3]; 1.15 fold enrichment (6-mer frequency, TF over GST control) in assay [4]; 1.29 fold enrichment (6-mer frequency, TF over GST control) in assay [5]; 1.29 fold enrichment (6-mer frequency, TF over GST control) in assay [6]. The binding signal was 1.22 fold enrichment (6-mer frequency, TF over GST control) in assay [7]; 1.29 fold enrichment (6-mer frequency, TF over GST control) in [8]; 1.25 fold enrichment (6-mer frequency, TF over GST control) in assay [9].
With AATCTA, the binding signal was 1.07 fold enrichment (6-mer frequency, TF over GST control) in assay [1]; 1.06 fold enrichment (6-mer frequency, TF over GST control) in assay [2]; 1.05 fold enrichment (6-mer frequency, TF over GST control) in [3]; 1.17 fold enrichment (6-mer frequency, TF over GST control) in assay [4]; 1.17 fold enrichment (6-mer frequency, TF over GST control) in assay [5]; 1.17 fold enrichment (6-mer frequency, TF over GST control) in assay [6]. Besides, the binding signal is 1.12 fold enrichment (6-mer frequency, TF over GST control) in [7]; 1.17 fold enrichment (6-mer frequency, TF over GST control) in [8]; 1.12 fold enrichment (6-mer frequency, TF over GST control) in assay [9].
